According to PubChem BioAssay (Tox21):
Results filed as inconclusive are left out. Calls of active or inactive are those of the source. Unless noted, calls come from the whole dose curve; as a rule, active = well fitted curve in the direction sought with a large enough effect in the repeat runs; inconclusive = weak or mixed curves; inactive = no such curve, though single readings can be large; an effect the other way counts as inactive or inconclusive.

Columns and labels:
[1] = molecular target: Retinoic acid receptor RXR-alpha (Homo sapiens) (UniProt P19793); assay: qHTS assay to identify small molecule agonists of the RXR signaling pathway (AID 1159527; calls by dose curve; note: nearly all actives have a fitted effect of over 35% in size)
Sequence of Retinoic acid receptor RXR-alpha (Homo sapiens) (P19793 whole entry, looked up): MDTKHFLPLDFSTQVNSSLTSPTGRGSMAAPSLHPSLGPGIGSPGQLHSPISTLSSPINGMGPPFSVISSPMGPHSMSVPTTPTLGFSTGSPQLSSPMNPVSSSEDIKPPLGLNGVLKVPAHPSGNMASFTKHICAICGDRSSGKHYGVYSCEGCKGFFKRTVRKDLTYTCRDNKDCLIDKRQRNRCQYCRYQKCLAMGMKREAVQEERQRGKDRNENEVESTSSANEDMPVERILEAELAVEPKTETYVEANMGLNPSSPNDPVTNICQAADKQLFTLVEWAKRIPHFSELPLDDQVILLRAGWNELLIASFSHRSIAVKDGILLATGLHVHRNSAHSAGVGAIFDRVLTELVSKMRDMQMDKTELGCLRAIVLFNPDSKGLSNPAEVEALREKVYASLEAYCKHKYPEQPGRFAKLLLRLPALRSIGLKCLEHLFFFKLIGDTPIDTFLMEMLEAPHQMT
Summary of the method: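 GeneBLAzer RXR-alpha-UAS-bla HEK 293T cells in medium with 2% charcoal-stripped FBS, pre-incubated 5 hr at 37 C, then exposed to compounds 16 hr. Beta-lactamase reporter read by FRET substrate, 2 hr room temperature, 460/530 nm emission.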

[2] = qHTS assay to identify small molecule agonists of the RXR signaling pathway - cell viability counter screen (AID 1159529); note: series mostly up to about 77 µM; nearly all actives have a fitted effect of over 50% in size
Summary of the method: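 RXR-alpha-UAS-bla HEK 293T cells in medium with 2% charcoal-stripped FBS were preincubated 5 hr, then exposed to compounds for 16 hr at 37 C. Viability was read as CellTiter-Glo luminescence after 30 min at room temperature.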

[3] = qHTS assay to identify small molecule antagonists of the retinoid acid receptor (RAR) signaling pathway - cell viability counter screen (AID 1159551); note: nearly all actives have a fitted effect of over 35% in size
Summary of the method: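 Retinol-stimulated (1 uM final) C3RL4 cells, compound 6 h, 37 C; readout CellTiter-Glo luminescence (ATP) after 30 min RT incubation.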

[4] = qHTS assay to identify small molecule antagonists of the estrogen related receptor (ERR) signaling pathway from Tox21 library - cell viability counter screen (AID 1224834); note: nearly all actives have a fitted effect of over 30% in size
Summary of the method: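 After 17.5 h of compound exposure at 37 C, ERR cells are incubated with CellTiter-Fluor for 30 min and fluorescence intensity serves as the viability measure.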

[5] = molecular target: Luciferin 4-monooxygenase (Photinus pyralis) (UniProt P08659); assay: qHTS assay to identify small molecule inhibitors of firefly luciferase (AID 1224835); note: series mostly up to about 120 µM; nearly all actives have a fitted effect of over 25% in size
Sequence of Luciferin 4-monooxygenase (Photinus pyralis) (P08659 whole entry, looked up): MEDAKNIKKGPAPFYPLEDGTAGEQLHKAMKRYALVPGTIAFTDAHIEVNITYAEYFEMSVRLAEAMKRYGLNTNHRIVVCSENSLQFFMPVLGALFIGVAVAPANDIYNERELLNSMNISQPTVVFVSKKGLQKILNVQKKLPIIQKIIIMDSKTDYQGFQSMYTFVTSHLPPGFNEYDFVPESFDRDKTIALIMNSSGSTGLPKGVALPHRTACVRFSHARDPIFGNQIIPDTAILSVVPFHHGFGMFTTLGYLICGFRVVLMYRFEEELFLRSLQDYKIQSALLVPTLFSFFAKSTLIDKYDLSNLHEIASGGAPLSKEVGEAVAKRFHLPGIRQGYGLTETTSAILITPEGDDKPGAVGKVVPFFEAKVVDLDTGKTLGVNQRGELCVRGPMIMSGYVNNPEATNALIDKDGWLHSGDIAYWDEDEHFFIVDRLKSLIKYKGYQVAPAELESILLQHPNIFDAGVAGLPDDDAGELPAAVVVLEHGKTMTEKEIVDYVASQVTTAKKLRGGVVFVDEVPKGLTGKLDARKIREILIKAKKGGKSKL
Summary of the method: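 Quantitative HTS format; KM concentrations of both substrates. Purified P. pyralis FLuc activity quantified from luminescence images.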

[6] = qHTS assay to identify small molecule agonists of the constitutive androstane receptor (CAR) signaling pathway - cell viability counter screen (AID 1224836); note: series mostly up to about 92 µM; nearly all actives have a fitted effect of over 45% in size
Summary of the method: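 HepG2 cells stably carrying hCAR and a CYP2B6-2.2kb reporter were plated 4 h, then given compounds at 15 concentrations plus PK11195 (final 0.75 uM). After 23 h at 37 C, viability was read by CellTiter-Fluor fluorescence.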

[7] = qHTS assay to identify small molecule antagonists of the constitutive androstane receptor (CAR) signaling pathway - cell viability counter screen (AID 1224837); note: series mostly up to about 92 µM; nearly all actives have a fitted effect of over 45% in size
Summary of the method: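 Counter screen run in HepG2-CYP2B6-hCAR cells: 4 hr settle, compound titration (15 concentrations) with 50 nM CITCO, 23 hr at 37 C/5% CO2, CellTiter-Fluor fluorescence.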

[8] = molecular target: Nuclear receptor subfamily 1 group I member 3 (Homo sapiens) (UniProt Q14994); assay: qHTS assay to identify small molecule antagonists of the constitutive androstane receptor (CAR) signaling pathway (AID 1224838); note: nearly all actives have a fitted effect of over 40% in size
Sequence of Nuclear receptor subfamily 1 group I member 3 (Homo sapiens) (Q14994 whole entry, looked up): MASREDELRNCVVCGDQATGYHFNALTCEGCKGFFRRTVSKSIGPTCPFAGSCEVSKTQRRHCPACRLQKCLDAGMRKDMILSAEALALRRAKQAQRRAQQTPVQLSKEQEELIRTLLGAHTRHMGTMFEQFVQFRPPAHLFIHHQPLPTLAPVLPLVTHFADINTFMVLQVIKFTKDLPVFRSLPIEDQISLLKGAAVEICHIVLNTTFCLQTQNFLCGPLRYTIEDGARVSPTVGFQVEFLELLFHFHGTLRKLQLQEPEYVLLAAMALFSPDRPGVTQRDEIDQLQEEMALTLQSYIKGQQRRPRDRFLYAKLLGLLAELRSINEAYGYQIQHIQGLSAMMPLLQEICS
Summary of the method: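 Cell line: HepG2 double-stable for hCAR and CYP2B6-2.2kb reporter. Agonist: CITCO, 50 nM final. Compounds: 15 concentrations, 24 h, 37 C. Detection: ONE-Glo luminescence.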

[9] = molecular target: Nuclear receptor subfamily 1 group I member 3 (Homo sapiens) (UniProt Q14994); assay: qHTS assay to identify small molecule agonists of the constitutive androstane receptor (CAR) signaling pathway (AID 1224839);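 note: HepG2 cells stably carrying human CAR and a CYP2B6 luciferase reporter; series mostly up to about 92 µM; nearly all actives have a fitted effect of over 15% in size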
Summary of the method: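 HepG2 cells stably expressing hCAR and a CYP2B6-2.2kb luciferase reporter were treated with compounds at 15 concentrations plus 0.75 uM PK11195 (final) for 24 h at 37 C; luminescence was read after ONE-Glo addition.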

[10] = qHTS assay to identify small molecule antagonists of the estrogen related receptor signaling pathway with the pleiotropic PPARgamma coactivator (PGC) from Tox21 10K library - cell viability counter screen (AID 1224840; active = well fitted cell-killing curve with a large enough effect in the repeat runs, not every such curve was filed as active; note: nearly all actives have a fitted effect of over 40% in size)
Summary of the method: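 Following seeding of 2,000 PGC/ERR cells/well and 6 hours' incubation, test compounds were delivered in DMSO. The plates then sat 17.5 hours at 37 C before a fluorogenic live-cell protease reagent (CellTiter-Fluor) was read after 30 min.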
% is set by controls: 0 for no effect and ±100 for the full control effect.

OC1OC[C@@H](O)[C@H](O)[C@H]1O (stereo not given in full)
inactive: Potency [1] | Potency [2] | outcome [3] | Potency [4] | Potency [5] | outcome [6] | outcome [7] | Potency [8] | Potency [9] | outcome [10]

NS(=O)(=O)c1cc2c(cc1C(F)(F)F)NC(Cc1ccccc1)NS2(=O)=O (stereo not given)
inactive: Potency [1] | Potency [2] | outcome [3] | Potency [4] | Potency [5] | outcome [6] | outcome [7] | Potency [8] | Potency [9] | outcome [10]

NCCN1CCNC1=O
inactive: Potency [1] | Potency [2] | outcome [3] | Potency [4] | Potency [5] | outcome [6] | outcome [7] | Potency [8] | Potency [9] | outcome [10]

CCCCCCCCCCCCCCCCCCOCC(O)CO (stereo not given)
inactive: Potency [1] | Potency [2] | outcome [3] | Potency [4] | Potency [5] | outcome [6] | outcome [7] | Potency [8] | Potency [9] | outcome [10]

C[C@H](O)C(=O)Nc1c(I)c(C(=O)NC(CO)CO)c(I)c(C(=O)NC(CO)CO)c1I
inactive: Potency [1] | Potency [2] | outcome [3] | Potency [4] | Potency [5] | outcome [6] | outcome [7] | Potency [8] | Potency [9] | outcome [10]

Cn1cnc2c(=O)[nH]c(N)nc21
inactive: Potency [1] | Potency [2] | outcome [3] | Potency [4] | Potency [5] | outcome [6] | outcome [7] | Potency [8] | Potency [9] | outcome [10]

O=C(O)/C=C/c1ccc(/C=C/C(=O)O)cc1
inactive: Potency [1] | Potency [2] | outcome [3] | Potency [4] | Potency [5] | outcome [6] | outcome [7] | Potency [8] | Potency [9] | outcome [10]

CCN1CCCC(OC(=O)C(c2ccccc2)c2ccccc2)C1 (stereo not given)
inactive: Potency [1] | Potency [2] | outcome [3] | Potency [4] | Potency [5] | outcome [6] | outcome [7] | Potency [8] | Potency [9] | outcome [10]

NC(=O)CCCCC1CCSS1 (stereo not given)
inactive: Potency [1] | Potency [2] | outcome [3] | Potency [4] | Potency [5] | outcome [6] | outcome [7] | Potency [8] | Potency [9] | outcome [10]

OCC(CO)(CO)COCC(CO)(CO)CO
inactive: Potency [1] | Potency [2] | outcome [3] | Potency [4] | Potency [5] | outcome [6] | outcome [7] | Potency [8] | Potency [9] | outcome [10]

CO[Si](OC)(OC)OC
inactive: Potency [1] | Potency [2] | outcome [3] | Potency [4] | Potency [5] | outcome [6] | outcome [7] | Potency [8] | Potency [9] | outcome [10]

CN(C)CCn1nnnc1SCC1=C(C(=O)O)N2C(=O)[C@@H](NC(=O)Cc3csc(N)n3)[C@H]2SC1
inactive: Potency [1] | Potency [2] | outcome [3] | Potency [4] | Potency [5] | outcome [6] | outcome [7] | Potency [8] | Potency [9] | outcome [10]

COc1cc(O)cc(O)c1
inactive: Potency [1] | Potency [2] | outcome [3] | Potency [4] | Potency [5] | outcome [6] | outcome [7] | Potency [8] | Potency [9] | outcome [10]

NC(=S)Nc1cccc2ccccc12
inactive: activation [1] 6.32% [at 6.98 µM] | activity change, negative = cytotoxicity [2] -0.564% [at 6.97 µM] | activity change, negative = cytotoxicity [3] 3.14% [at 8.39 µM] | viability change, negative = cytotoxic [4] 1.64% [at 8.39 µM] | activity change, negative = inhibition [5] 2.89% [at 10.5 µM] | viability change, negative = cytotoxic [6] -0.893% [at 8.39 µM] | activity change, negative = cytotoxicity [7] -0.426% [at 8.39 µM] | activity, negative = inhibition [8] 3.74% [at 8.39 µM] | activation [9] 2.72% [at 8.39 µM] | viability change, negative = cytotoxic [10] 3.04% [at 8.39 µM]

CC(C)CCCC(C)CCCC(C)CCCCC(C)CCCC(C)CCCC(C)C (stereo not given)
inactive: Potency [1] | Potency [2] | outcome [3] | Potency [4] | Potency [5] | outcome [6] | outcome [7] | Potency [8] | Potency [9] | outcome [10]

CO[Si](CCCNCCC[Si](OC)(OC)OC)(OC)OC
inactive: Potency [1] | Potency [2] | outcome [3] | Potency [4] | Potency [5] | outcome [6] | outcome [7] | Potency [8] | Potency [9] | outcome [10]

CC(C)(C)OC(=O)N1C[C@@H](F)C[C@H]1C(=O)O
inactive: Potency [1] | Potency [2] | outcome [3] | Potency [4] | Potency [5] | outcome [6] | outcome [7] | Potency [8] | Potency [9] | outcome [10]

CCCc1ccccc1O
inactive: Potency [1] | Potency [2] | outcome [3] | Potency [4] | Potency [5] | outcome [6] | outcome [7] | Potency [8] | Potency [9] | outcome [10]

O=[N+]([O-])c1ccc(CCO)cc1
inactive: Potency [1] | Potency [2] | outcome [3] | Potency [4] | Potency [5] | outcome [6] | outcome [7] | Potency [8] | Potency [9] | outcome [10]

CCN(CC)S(=O)(=O)c1ccc(C(=O)O)cc1
inactive: Potency [1] | Potency [2] | outcome [3] | Potency [4] | Potency [5] | outcome [6] | outcome [7] | Potency [8] | Potency [9] | outcome [10]

CC(C)=CC(=O)O
inactive: Potency [1] | Potency [2] | outcome [3] | Potency [4] | Potency [5] | outcome [6] | outcome [7] | Potency [8] | Potency [9] | outcome [10]

COC(=O)CCCC(=O)O
inactive: Potency [1] | Potency [2] | outcome [3] | Potency [4] | Potency [5] | outcome [6] | outcome [7] | Potency [8] | Potency [9] | outcome [10]

CC(O)CN(CCCN(C)C)CCCN(C)C (stereo not given)
inactive: Potency [1] | Potency [2] | outcome [3] | Potency [4] | Potency [5] | outcome [6] | outcome [7] | Potency [8] | Potency [9] | outcome [10]
